Key:
Assay in all cases: PBM binding z-score (relative to random genomic background probes); higher = stronger binding; sequences stand for … in GC…GCGATTGACAGCGTAGAATGAAGG
[1] = test system: PPARg:RXRa DBDmut IVT, anti-RXR (DBD mutation: RXRa K156A/R161A, NR concentration 270 nM, RXRa partner concentration 90 nM)
Method in brief: (§1)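 Random background probes are the reference for binding z-scores. These scores derive from regression-normalized fluorescence on custom Agilent 4×180K protein-binding microarrays incubated 1 h with ligand-free nuclear receptor dimers. Binding was detected with antibodies against each partner (one per run).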

[2] = test system: PPARg:RXRa IVT, anti-PPARg (NR concentration 270 nM, RXRa partner concentration 90 nM)
Method in brief: as §1

[3] = test system: PPARg DBDmut:RXRa IVT, anti-PPARg (DBD mutation: PPARg1 K132A/R137A, NR concentration 270 nM, RXRa partner concentration 90 nM)
Method in brief: as §1

[4] = test system: PPARg DBDmut IVT, anti-PPARg (DBD mutation: PPARg1 K132A/R137A, NR concentration 270 nM)
Method in brief: as §1

[5] = test system: PPARg homodimer (NR concentration 180 nM)
Method in brief: as §1

[6] = test system: PXR:RXRa (NR concentration 270 nM, RXRa partner concentration 90 nM)
Method in brief: as §1

[7] = test system: PXR homodimer (NR concentration 270 nM)
Method in brief: as §1

[8] = test system: RARa:RXR (NR concentration 270 nM, RXRa partner concentration 90 nM)
Method in brief: as §1

[9] = test system: RARa homodimer (NR concentration 270 nM)
Method in brief: as §1

[10] = test system: RARb:RXRa (NR concentration 270 nM, RXRa partner concentration 90 nM)
Method in brief: as §1

[11] = test system: RARb homodimer (NR concentration 270 nM)
Method in brief: as §1

[12] = test system: RARg:RXRa (NR concentration 270 nM, RXRa partner concentration 90 nM)
Method in brief: as §1

[13] = test system: RARg homodimer (NR concentration 270 nM)
Method in brief: as §1

[14] = test system: RXRa DBDmut IVT, anti-RXR (DBD mutation: RXRa K156A/R161A, NR concentration 90 nM)
Method in brief: as §1

[15] = test system: RXRa homodimer (NR concentration 180 nM)
Method in brief: as §1

[16] = test system: THRa:RXRa (NR concentration 90 nM, RXRa partner concentration 90 nM)
Method in brief: as §1

[17] = test system: THRa homodimer (NR concentration 90 nM)
Method in brief: as §1

[18] = test system: VDR homodimer (NR concentration 270 nM)
Method in brief: as §1

Sequence | PBM binding z-score [1] | PBM binding z-score [2] | PBM binding z-score [3] | PBM binding z-score [4] | PBM binding z-score [5] | PBM binding z-score [6] | PBM binding z-score [7] | PBM binding z-score [8] | PBM binding z-score [9] | PBM binding z-score [10] | PBM binding z-score [11] | PBM binding z-score [12] | PBM binding z-score [13] | PBM binding z-score [14] | PBM binding z-score [15] | PBM binding z-score [16] | PBM binding z-score [17] | PBM binding z-score [18]
ATCTCTAGGTAACTAAGTTCAGTGAATGCCGAAC | 2.67 | 2.89 | 1.24 | 1.19 | 1.29 | 2.49 | 2.44 | 1.25 | 0.922 | 1.37 | 1.92 | 1.03 | 0.956 | 1.16 | 0.699 | 1.67 | 0.66 | 2.04
GGAACGAGGGCAAGTTGATACCAGAGTTTGATGG | 3.63 | 3.07 | -0.214 | -0.247 | 0.551 | 0.835 | 0.927 | 0.537 | 0.0477 | 2.45 | 1.43 | 1.53 | 2.1 | 2.56 | 1 | 1.31 | -0.003 | 2.05
CGTCCAAGGTCAATGCTAGGTGAGTGAAAGCATT | 3.33 | 3.79 | 0.0432 | -0.14 | 1.77 | 3.31 | 0.668 | 3.57 | 0.59 | 4.9 | 3.95 | 5.76 | 6.07 | 3.39 | 4.73 | 3.92 | 2.34 | 2.15
AGAATGAGGTTACCAAAGATCAGGGGAACGCTTG | 3.68 | 3.55 | 0.871 | 0.161 | 0.699 | 1.59 | -0.0783 | 2.04 | 0.232 | 2.18 | 1.08 | 2.1 | 1.75 | 1.25 | 2.79 | 2.87 | 0.753 | 0.0393
TCTTGTAAATCAACAGGAGGTTAAGAAAGATCGA | 1.98 | 0.596 | 0.712 | 0.346 | 0.585 | 1.13 | 0.241 | 1.26 | 0.881 | 0.847 | 0.787 | 0.681 | 0.518 | 1.04 | 1.11 | 0.911 | -0.242 | 0.513
ACTAGCAGGCCAAGGGTCACTCCAGATTAGTCCG | 1.08 | 3.57 | -0.0917 | -0.469 | 1.44 | 2.68 | 0.019 | 3.79 | 0.278 | 3.42 | 3.65 | 3.77 | 3.48 | 0.274 | 3.74 | 2.55 | 0.269 | 1
CGTCCAAGGACATAGGAGGTCAGTGAAGACAGAT | 0.24 | 1.36 | -0.861 | -1.72 | 1.48 | 2.07 | 0.81 | 2.11 | 0.692 | 2.76 | 3.17 | 2.46 | 3.05 | 0.749 | 1.64 | 3.54 | 1.83 | 1.48
CCTGCTATGTCAATGGTCAGCTAAAGCAGCTCGC | 0.388 | 0.02 | -1.09 | -1.11 | -0.369 | -0.209 | -0.703 | -0.142 | -0.762 | 0.77 | 0.33 | 0.00581 | 0.0986 | 0.386 | -0.174 | -0.688 | -0.637 | -0.777
TCTTGTAGATCAGCAAGTTAAGAAAGCTGGCCAA | 1.5 | 0.0775 | 0.0136 | -0.449 | -0.907 | -0.095 | -0.549 | -0.2 | -0.451 | -0.472 | -0.5 | -0.41 | -0.827 | 0.54 | -0.136 | -0.47 | -1.04 | -0.456
AGTCACAGTTCAGGACGAGGTAACGTAAAGCACG | -0.095 | 0.996 | 0.513 | 0.376 | 0.443 | 1.13 | 0.45 | 1.52 | 0.51 | 2.08 | 1.66 | 2.48 | 1.95 | 1.31 | 1.28 | 3.34 | 1.84 | 0.905
TACACAGGGTCAAAGGCCAGAGTACGAATGTCGA | 1.53 | 4.08 | 0.992 | 0.428 | 1.44 | 4.11 | 0.543 | 5.47 | 0.487 | 4.53 | 3.22 | 5.65 | 5.36 | 3 | 7.62 | 3.5 | 0.79 | 3.23
TCTTGTAGATCAAAAGTTAAGAAAGCCGAAGCCT | 1.79 | 0.791 | 1.09 | 0.787 | -0.327 | 0.243 | -0.268 | 0.155 | -0.386 | -0.12 | -0.728 | 0.0681 | -0.147 | 0.742 | 0.126 | -0.34 | -1.33 | -0.181
TCTTGTAGATCAACAGGAGGTTAAGAAGGATCGA | 1.57 | 0.719 | 0.516 | 0.84 | -0.0308 | 0.778 | -0.0185 | 0.915 | -0.325 | 0.474 | 0.431 | 0.952 | 0.15 | 0.27 | 1.09 | 0.94 | -0.619 | -0.0476
TCTAGCAGGCCAGAGGGTCACTCTAGAGGTACGG | 0.721 | 0.95 | -0.508 | -0.98 | 0.476 | 1.24 | -0.322 | 2.07 | -0.492 | 2.27 | 2.57 | 2.42 | 1.97 | 0.248 | 2.34 | 1.4 | -0.529 | 0.422

— the supplement of paper PMC6555819
